TIM10 inh: growth inhibitors of isogenic TIM10 control yeast, primary screen, counter-screen for tim10-1 yeast inhibitor project, luminescence, uHTS. S. cerevisiae TIM10 strain growth, BacTiter-Glo luminescence, 24 h. inhibition, % at 10 µM. 330,000 tested, 1.4% active. AID 463195, 2010;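 active means inhibition of 40% or more at the single tested concentration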;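 further: wild-type TIM10 isogenic control strain grown at permissive 25 °C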
tim10-1 inh: growth inhibitors of tim10-1 mutant yeast, primary screen, luminescence, uHTS | S. cerevisiae tim10-1 ts strain growth, BacTiter-Glo, 24 h | inhibition, % at 20 µM | 330,000 tested, 2.2% active | AID 463190, 2010;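 active means inhibition of at least 40%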;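 further: mutant grown at 25 °C; 0% = DMSO wells with yeast and 100% = wells holding no yeast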
SKKanGAS inh: S. pyogenes SKKanGAS growth inhibitors in kanamycin, primary screen, streptokinase expression inhibitor project, SKKanGAS strain, BacTiter-Glo luminescence; 6 h; AID 1662, 2009; 300,000 tested, 1.3% active; inhibition, % at 7.5 µM;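 active means mean replicate score, as percent of positive control median, at least 50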;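 further: strain carries kanamycin resistance gene driven by streptokinase promoter and grows in 40 µg/ml kanamycin; loss of luminescence reflects streptokinase promoter inhibition or plain growth inhibition; 0% = median of DMSO wells and 100% = positive control at its reference dose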
V-ATPase pHluor: regulators of yeast V-ATPase proton pumping, primary screen, pHLuorin cytosolic pH fluorescence; S. cerevisiae; response, % at 10 µM; AID 504577, 2011; 350,000 tested, 0.37% active; in the data active means response mostly above about 7.3%, no sharp cut-off; inactive means mostly below about 5.4%; further: actives read high
PfHsp90 set2: growth inhibition of PfHsp90-expressing yeast, primary screen, antimalarial PfHsp90 inhibitor project, S. cerevisiae, BacTiter-Glo luminescence, single point, set 2; inhibition, % at 9.4 µM; AID 504621, 2011; BacTiter-Glo ATP, 48 h; yeast lacking PDR1 and PDR3 efflux regulators; 310,000 tested, 0.32% active;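 active means every replicate shows inhibition above about 80%, whatever the replicate mean, limit read from the data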;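 further: 0% = DMSO neutral controls and 100% = 20 µM radicicol positive controls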
tim23-1 inh: growth inhibitors of tim23-1 mutant yeast, primary screen, luminescence, uHTS. 330,000 tested, 1.3% active. inhibition, % at 20 µM. S. cerevisiae tim23-1 growth, BacTiter-Glo luminescence, 24 h;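 active means growth inhibition of the mutant yeast at or above 50%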;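 further: temperature-sensitive mutant grown at 25 °C; plate controls were DMSO-treated mutant yeast for no effect and medium wells lacking yeast for full effect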
tim10-1 confirm: growth inhibitors of tim10-1 mutant yeast, confirmation, single concentration, luminescence, S. cerevisiae. shares compounds with tim10-1 inh. S. cerevisiae tim10-1 ts strain growth, BacTiter-Glo, 24 h. inhibition, % at 20 µM. 7,400 tested, 56% active;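 active means inhibition of yeast growth at or above a set limit in either of two repeat tests at 20 µM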;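 further: tim10-1 mutant grown at permissive 25 °C to find synthetic lethal compounds; 0% = DMSO yeast wells and 100% = medium wells without yeast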
The depositor's hits bear a star; / = no result given. This is a sample that favours compounds with a hit; in the whole collection about 4.6% have one here.

SMILES | TIM10 inh | tim10-1 inh | SKKanGAS inh | V-ATPase pHluor | PfHsp90 set2 | tim23-1 inh | tim10-1 confirm
CCOC(=O)CC(=O)CSc1nc2cc(C)ccc2cc1C | 34.0 | 43.7* | -19.5 | -1.5 | 2.2 | 42.1 | 27.3
Cc1nc2scc(C)n2c(=O)c1S(=O)(=O)N1CCN(c2cccc(C(F)(F)F)c2)CC1 | 17.4 | 50.1* | 3.0 | 3.4 | 7.0 | 46.6 | 43.1*
C/C(=N\NC(=O)c1ccc(-n2cnnn2)cc1)c1ccc(C)cc1 | 4.5 | -8.7 | / | 4.0 | / | -5.6 | /
CNS(=O)(=O)c1cc(-c2nnc(N3CCOCC3)c3ccccc23)ccc1C | 8.6 | 1.1 | -8.8 | 1.8 | 6.3 | 10.7 | /
COc1cccc(/C=N/NC(=O)C(=O)NCc2ccco2)c1O | 30.6 | 58.2* | 2.9 | -0.5 | -8.2 | 37.2 | 13.8
Cc1c(C(=O)N2CCN(Cc3ccc4c(c3)OCO4)CC2)sc2ncnc(N3CCN(c4ccccc4)CC3)c12 | 21.0 | 47.9* | 18.9 | -0.6 | 10.5 | 24.3 | 7.4
Cc1ccc(C)c(N2C(=O)C3C4C=CC(CC4)C3C2=O)c1 (stereo not drawn) | -2.2 | 1.3 | -1.7 | -0.7 | -3.3 | 8.0 | /
CCOc1cc(/C=C2/C(=O)N(c3ccccc3)N=C2C)ccc1OC(=O)c1ccco1 | 25.3 | 40.4* | 7.7 | -4.5 | 12.1 | 13.7 | 26.4
Cn1c(=O)c2c(nc(SCCN3CCOCC3)n2Cc2cccc3ccccc23)n(C)c1=O | 23.2 | 43.5* | -1.3 | -3.7 | / | 28.6 | 26.6
CCN(CC(=O)Nc1ccc(NC(C)=O)cc1)C(=O)c1ccc(Sc2nncn2C)c([N+](=O)[O-])c1 | / | / | / | 3.5 | / | / | /
COc1ccc(-c2cnc(SCC(=O)Nc3cc(C)on3)n2Cc2ccco2)cc1 | 8.5 | 44.4* | 11.1 | -5.0 | -5.1 | 18.1 | 21.0
CCC1=NN2C(=N)/C(=C\c3cccn3-c3cccc(Cl)c3)C(=O)N=C2S1 | 34.9 | 46.2* | 35.8 | 1.5 | 7.3 | 36.5 | 37.2*
CC(C)Cn1c(N)c(C(=O)COC(=O)/C=C/c2ccccc2)c(=O)n(C)c1=O | 17.4 | 42.2* | -2.0 | -9.3 | -7.3 | 21.8 | 21.9
CCOC(=O)c1c(-c2ccccc2)csc1NC(=O)CSc1nnc(C)s1 | 20.4 | 22.0 | 15.7 | 0.5 | -10.3 | 25.5 | /
CC1(C)c2[nH]c3ccccc3c2C[C@H]2C(=O)N(Cc3ccccc3F)C(=O)N21 | 28.2 | 32.9 | 1.0 | -11.2 | 4.4 | 16.3 | /
O=C(CCl)N(c1ccccc1)c1c[nH]c2ccccc12 | 20.3 | 23.1 | -2.2 | -0.2 | -11.7 | 24.3 | /
N#CC(CC(=O)c1ccc(F)cc1)c1ccc2c(c1)OCO2 (stereo not drawn) | 18.0 | 40.5* | 1.5 | -3.8 | -7.4 | 38.9 | 30.9*
COC(=O)CN1C(=S)N(c2ccc(OC)cc2)C(=O)/C1=C/c1ccc(OC)cc1 | 26.8 | 49.9* | -9.3 | -1.2 | -3.7 | 38.8 | 36.6*
CC(C)(C)NC(=O)Nc1ccc(F)c(Cl)c1 | 29.4 | 46.4* | 5.0 | -1.4 | -3.7 | 34.9 | 43.5*
CCC(=O)Oc1c(S(=O)(=O)c2ccc(C)cc2)c(C)nn1C(C)(C)C | 13.1 | 43.7* | -1.6 | 1.7 | -17.3 | 42.9 | 22.9
CC(C)(C)c1ccc(OC(=O)CN2C(=O)C3C4CCC(C4)C3C2=O)cc1 (stereo not drawn) | 24.3 | 41.7* | 2.9 | 1.3 | -56.1 | 26.4 | 25.9
COc1ccc(CC(=O)O/N=C(\N)Cc2ccc(OC)c(OC)c2)cc1 | 6.3 | 11.0 | 13.8 | -3.5 | 23.1 | 6.5 | /
Cc1ccccc1CN1C(=O)/C(=C\c2ccc(C(=O)NCCN3CCOCC3)cc2)Sc2ccccc21 | 16.7 | 44.7* | 14.5 | -2.7 | 6.6 | 25.0 | -7.0
O=C(CN(C(=O)c1csnn1)c1ccccc1C(F)(F)F)NC1CCCCC1 | -12.5 | 5.4 | 0.8 | 2.1 | -1.2 | 15.9 | /
O=C(Nc1ncc2c(n1)-c1ccccc1CC2)c1ccc(F)cc1 | 26.2 | 40.5* | -18.0 | -0.4 | -9.8 | 34.5 | 26.4
SMILES | TIM10 inh | tim10-1 inh | SKKanGAS inh | V-ATPase pHluor | PfHsp90 set2 | tim23-1 inh | tim10-1 confirm
C=CCn1c(Cc2ccccc2)n[nH]c1=S | 13.9 | 12.5 | -3.5 | -2.1 | -98.8 | 2.2 | /
O=C(/C=C/C=C/c1ccccc1)CC1(O)C(=O)N(CCc2ccccc2)c2ccccc21 (stereo not drawn) | 27.4 | 45.0* | 24.3 | 4.1 | / | 41.4 | 52.5*
Cc1ccc(N2C(=O)N3[C@H]4c5ccccc5OC[C@@H]4[C@@H](c4ccccc4)[C@@]3(C)C2=O)cc1 | 7.2 | 49.0* | -0.1 | -4.3 | -10.7 | 24.4 | 19.0
COc1nc(C)nc(NC(=O)NS(=O)(=O)c2ccc(C)cc2)n1 | 14.7 | 4.6 | -0.1 | 9.3 | 3.5 | -2.4 | /
O=C1C2ON(c3ccc(Cl)cc3)C(c3ccco3)C2C(=O)N1c1ccccc1 (stereo not drawn) | 6.8 | 43.6* | 2.4 | -0.2 | -20.4 | 34.0 | 35.4*
Brc1cccc(C=Nc2cccc3ncccc23)c1 | 12.9 | 9.9 | 3.7 | 2.1 | -2.0 | -7.7 | /
COc1cc2ccccc2cc1C(=O)OCc1nc2ccsc2c(=O)[nH]1 | -2.7 | -2.7 | / | -0.7 | -7.5 | -5.9 | /
CN(c1ccccc1)S(=O)(=O)c1ccc(C(=O)OCC(=O)NCc2cccs2)cc1 | -29.9 | -21.1 | -0.1 | 3.3 | 5.2 | -2.3 | /
COc1ccc(Cn2c(=S)[nH]c3ccsc3c2=O)cc1 | 28.2 | 51.4* | -1.2 | -1.1 | -29.1 | 20.9 | 19.1
COc1cccc(C(C)NC(=S)NCc2ccc(F)cc2)c1 (stereo not drawn) | 24.8 | 41.8* | 3.1 | 1.3 | -8.2 | 24.2 | -0.6
Cc1ccccc1CSCCNC(=O)CSCc1ccc([N+](=O)[O-])cc1 | 22.0 | 38.2 | 3.2 | -3.4 | -60.7 | 37.6 | /
Cc1nc(-c2cccc(S(=O)(=O)N3CC(C)OC(C)C3)c2)cs1 (stereo not drawn) | 6.5 | 11.8 | -1.6 | -0.1 | 15.0 | 12.9 | /
CC1=C(CC/C(C)=N/NC(N)=S)C(C)(C)CCC1 | -26.5 | 24.3 | -5.8 | 0.4 | / | 16.2 | /
COc1ccc(S(=O)(=O)Nc2cccc(S(=O)(=O)N3CCCCCC3)c2)cc1 | / | / | 4.1 | 1.2 | -13.7 | / | /
COc1ccc(CCNC(=O)Nc2cccs2)c(OC)c1 | 24.3 | 40.8* | 3.9 | -1.8 | -0.3 | 31.6 | 36.2*
C=CCn1c(SCc2ccccc2C#N)nnc1-c1cc(Br)ccc1O | 4.7 | 43.7* | -8.5 | -2.1 | -23.6 | 44.4 | 23.4
C[C@H](CO)N1C[C@H](C)[C@@H](CN(C)Cc2ccc(C(=O)O)cc2)Oc2c(NS(=O)(=O)c3cn(C)cn3)cccc2C1=O | -4.6 | -5.5 | / | -2.0 | -11.1 | -11.6 | /
